This is part of a sample that, as a whole, favours compounds with a hit. Of some 83,000 tested, about 20% had one in any assay.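 Compound tested at a single concentration for 48 hours in 96-well plates; a percent growth value below 10 was scored as active.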 Values without a mark were called inactive. Activity calls are given as the source filed them.

Common to all, as to test: NCI-60 one-dose screen, 48 h (100 = growth as untreated, 0 = no growth, -100 = all killed)
Test [1] has as its system HCT-15 colon. As to conditions: 10 µM unless noted.
In test [2] the test system is HT29 colon. To be noted: 10 µM unless noted.
For test [3], the system named is SNB-75 CNS. As to conditions: 10 µM unless noted.
Test [4] deals with SNB-19 CNS. To be noted: 10 µM unless noted.
The subject of test [5] is U251 CNS. As to conditions: 10 µM unless noted.
Test [6] relates to PC-3 prostate. As to conditions: 10 µM unless noted.
Test [7] relates to SK-MEL-5 melanoma. To be noted: 10 µM unless noted.
Test [8] concerns UACC-62 melanoma. To be noted: 10 µM unless noted.
Test [9] deals with LOX IMVI melanoma. As to conditions: 10 µM unless noted.
Test [10] deals with SK-MEL-28 melanoma. As to conditions: 10 µM unless noted.
Test [11] has as its system SK-MEL-2 melanoma. To be noted: 10 µM unless noted.
The subject of test [12] is EKVX NSCLC. To be noted: 10 µM unless noted.
Test [13] has as its system SN12C renal. As to conditions: 10 µM unless noted.
For test [14], the system named is UO-31 renal. To be noted: 10 µM unless noted.
For test [15], the system named is TK-10 renal. As to conditions: 10 µM unless noted.
Test [16] concerns ACHN renal. As to conditions: 10 µM unless noted.
For test [17], the system named is CAKI-1 renal. To be noted: 10 µM unless noted.
The subject of test [18] is A498 renal. To be noted: 10 µM.
Test [19] relates to HL-60(TB) leukemia. As to conditions: 10 µM unless noted.
For test [20], the system named is CCRF-CEM leukemia. As to conditions: 10 µM unless noted.

Regarding `OCCNC(Cc1ccccc1)c1ccc2c(c1)OCO2` (configuration not stated), the growth in test [1] was 100%; in [2], 73%; in test [3] it was 108%; in [4], 106%; in test [5] it was 92.9%; in test [6], 73.1%. Also, the growth is 101% in test [7]; 92.4% in test [8]; 93.5% in test [9]; 109% in test [10]; 72.2% in test [11]; 100% in test [12]. Further, the growth in [13] was 98.8%; in test [14], 78.9%; in test [15], 73.2%; in test [16] it was 106%; in test [17], 97.1%; in test [18], 86.5%. The growth was 79.6% in test [19] and 111% in [20].

Take `NC(=O)CNc1ccc([As]=[As]c2ccc(NCC(N)=O)cc2)cc1` (configuration not stated): the growth in test [1] was 44.1%; in test [2], 38.9%; in test [3], 24.5%; in test [4], 48.6%; in test [5] it was 12%; in [6], 58.3%. Also, the growth in test [7] was 23.7%; in test [8], 26.1%; in test [9], 26.2%; in test [10] it was 74.6%; in test [11], 33.8%; in [12], 23.1%. For the same molecule, the growth is 34% in [13]; 54.4% in test [14]; 58.1% in test [15]; 71.2% in [16]; 12.5% in test [17]; 58.1% in test [18]. Also, the growth in test [19] is 19.8%; in [20], 10.9%.

On to `Cc1cnc(/C=C/C(=O)O)cc1-c1cc2c(cc1C)C(C)(C)CCC2(C)C`, for which the growth in test [1] is 53.9%; in [2], 68.3%; in test [3], 62.5%; in test [4], 97.4%; in test [5], 70.9%; in test [6] it was 74.8%. In addition, the growth is 62.8% in test [7]; 65.8% in test [8]; 47.9% in [9]; 41.5% in [10]; 74.4% in [11]; 46% in test [12]. In addition, the growth in test [13] was 90.5%; in [14] it was 68.4%; in test [15], 113%; in [16], 81.7%; in [17], 79%; in test [18] it was 105%. The growth in [19] is 63.3%; in test [20], 85%.

Consider `CCn1nccc1NC(=O)C(=O)c1cn(Cc2ccc(F)cc2)c2cccc(OC)c12`, for which the growth in test [1] is 91.8%; in [2], 112%; in test [3], 91%; in test [4], 90.9%; in test [5] it was 92.1%; in test [6] it was 90.6%. Moreover, the growth in test [7] was 87.3%; in test [8] it was 78.4%; in [9] it was 84.2%; in test [10], 107%; in [11] it was 48.2%; in test [12] it was 81.6%. For the same molecule, the growth in test [13] is 86.9%; in test [14], 47.5%; in test [15] it was 120%; in [16] it was 85.3%; in test [17] it was 98.6%; in test [18] it was 94.1%. The growth in test [19] is 56.8%; in test [20], 76.6%.

On to `CCCCCN(CCCCC)CC(O)c1cc(Cl)ccc1OC` (configuration not stated), for which the growth in test [1] was 31.3%; in [2], 11.8%; in test [3] it was 84.8%; in [4] it was 56.7%; in test [5], 38.3%; in test [6], 24.5%. For the same molecule, the growth in test [7] is 37.7%; in [8], 62.3%; in [9], 14.5%; in [10], 51.7%; in [11] it was 32.8%; in test [12] it was 52.4%. For the same molecule, the growth in test [13] is 52.7%; in [14] it was 25.2%; in test [15], 73.1%; in test [16], 43.9%; in test [17], 28.7%; in test [18], 37.4%. For the same molecule, the growth in test [19] is 55.4%.

Turning to `COc1ccc(/C=C\c2cc(OC)c(OC)c(OC)c2)cc1NC(=O)/C=C/c1cc(OC)c(OC)c(OC)c1`, the growth in test [1] was 46.5%; in test [2], 34.2%; in test [3], 30.6%; in test [4], 61.8%; in test [5], 57%; in [6] it was 36%. The growth in test [7] is 1.74% (active); in test [8], 31.4%; in test [9], 46.3%; in [10], 44%; in [11], 47%; in [12], 61.6%. Besides, the growth in [13] was 71.6%; in test [14], 31.9%; in test [15] it was 82%; in [16], 53.9%; in test [17], 31.5%; in test [18], -3.68% (active). The growth is 15.7% in [19] and 39.2% in test [20].

Turning to `CCOc1ccccc1C(=O)OCC(Cl)(Cl)Cl`, the growth in [1] was 110%; in test [2] it was 96.4%; in test [3] it was 98.3%; in [4], 107%; in test [5] it was 102%; in [6], 96.5%. Also, the growth in test [7] was 106%; in test [8] it was 107%; in test [9], 104%; in test [10], 118%; in test [11], 116%; in test [12], 109%. Also, the growth is 102% in [13]; 94.4% in [14]; 99.6% in test [15]; 111% in test [16]; 98.7% in test [17]; 88.5% in test [18].

Take `O=[As](O)(O)c1ccccc1[As](=O)(O)O`: the growth in [1] was 91.1%; in test [2] it was 109%; in [3], 116%; in test [4] it was 109%; in test [5], 93.6%; in test [6], 93.3%. The growth in test [7] was 107%; in test [8], 98.5%; in [9], 87.6%; in test [10], 117%; in test [11], 119%; in [12], 110%. Further, the growth in [13] was 110%; in test [14], 78.8%; in test [15], 119%; in test [16] it was 91.1%; in test [17] it was 94.5%; in test [18] it was 102%. The figures for the growth in test [19] and in test [20] were 113% and 110%, respectively.
